# ChEMBL document CHEMBL3433997, “St. Jude Leishmania screening dataset” (2016)
# Columns and labels:
# Type in all cases: functional
# [1] = biological target: Solute carrier family 2, facilitated glucose transporter member 1 (Homo sapiens) (UniProt P11166); assay: ST_JUDE_LEISH: Cytotoxicity at 2uM final concentration against transgenic Leishmania Mexicana promastigotes LmGLUT1 that are glucose transport deficient and complemented with the human glucose transporter GLUT1. Activity is measured by DNA content using SYBR green in vitro
# Chain of Solute carrier family 2, facilitated glucose transporter member 1 (Homo sapiens) (P11166 whole entry): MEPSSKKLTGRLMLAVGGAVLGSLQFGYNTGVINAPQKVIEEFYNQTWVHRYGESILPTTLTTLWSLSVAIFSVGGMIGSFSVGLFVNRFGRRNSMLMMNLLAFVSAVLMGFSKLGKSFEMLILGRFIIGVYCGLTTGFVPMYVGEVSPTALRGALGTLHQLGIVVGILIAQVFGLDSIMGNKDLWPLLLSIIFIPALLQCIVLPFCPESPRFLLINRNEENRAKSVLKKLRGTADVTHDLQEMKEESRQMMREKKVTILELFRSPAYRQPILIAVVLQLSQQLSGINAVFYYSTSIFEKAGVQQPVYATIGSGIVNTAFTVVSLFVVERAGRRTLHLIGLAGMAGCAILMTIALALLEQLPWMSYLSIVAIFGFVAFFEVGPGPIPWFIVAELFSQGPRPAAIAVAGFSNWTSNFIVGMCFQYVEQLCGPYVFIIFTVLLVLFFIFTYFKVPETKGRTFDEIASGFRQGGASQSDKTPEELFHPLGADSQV
# [2] = biological target: Hexose transporter 1 (Plasmodium falciparum) (UniProt O97467); assay: ST_JUDE_LEISH: Cytotoxicity at 2uM final concentration against transgenic Leishmania Mexicana promastigotes LmPfHT that are glucose transport deficient and complemented with the Plasmodium falciparum hexose transporter. Activity is measured by DNA content using SYBR green in vitro
# [3] = biological target: Glucose transporter (Leishmania mexicana) (UniProt O61059); assay: ST_JUDE_LEISH: Cytotoxicity at 2uM final concentration against transgenic Leishmania Mexicana promastigotes LmGT2 that are glucose transport deficient and complemented with the L. Mexicana glucose transporter 2. Activity is measured by DNA content using SYBR green in vitro
Compound,inhibition [1] [%],inhibition [2] [%],inhibition [3] [%]
CCCCCc1ccc(N2C(N)=NC(N)=NC2(C)C)cc1,3.51,2.87,4.35
Cc1c2ccncc2c(C)c2c1[nH]c1cc(Cc3ccccc3)c(O)cc12,3.52,4.1,-3.09
CC(C)CCN1CCCN(Cc2ccc(C(=O)Nc3ccc(Cl)cc3)cc2)CC1,11.1,11.3,11.6
O=C(Nc1ccc(C(F)(F)F)cc1)c1cccc(S(=O)(=O)NCC2CCCN(CC3CCCCC3)C2)c1 (stereo unspecified),5.71,2.62,0.02
CC(C)=CCc1c(-c2ccc(O)cc2O)oc2c3c(cc(O)c2c1=O)OC(C)(C)C=C3,5.72,4.6,6.57
COc1cccc(Cc2cnc3nc(N)nc(N)c3c2C)c1,2.99,1.68,3.44
COc1ccc(CCCN2C(=O)C(c3ccccc3)(c3ccccc3)N=C2N)cc1,-1.19,-0.94,-1.7
CN(C)Cc1ccc(-c2cc3c(-c4ccc(CN(C)C)cc4)ccnc3[nH]2)cc1,5.17,12.8,2.4
Cc1ccc2[nH]c(NC#N)nc2c1,0.53,0.67,0.78
Cc1cc(=NN=Cc2ccccc2Cl)c2ccc(F)cc2[nH]1,6.47,6.14,3.93
CNC(=O)/C=C/c1cc(NC(=O)Nc2cc(C)nc3c(F)cccc23)ccc1OC,3.93,2.38,3.44
CC1CCN(C(=O)CSc2nc(-c3ccc(C(C)C)cc3)no2)CC1,7.2,9.21,6.14
CCCN(CCC)c1nn2c(=O)c(C(=O)N3CCN(Cc4ccccc4)CC3)cnc2s1,1.4,1.87,2.14
CCN(CC)CCOc1ccc(C(O)(C#CC(O)(c2ccccc2)c2ccc(OCCN(CC)CC)cc2)c2ccccc2)cc1 (stereo unspecified),-1.1,-2.58,1.94
COc1ccc(CN2CCC(Oc3cccc(NC(=O)c4ccc(C(F)(F)F)cc4)c3)CC2)cc1,0.69,1.18,3.45
CCCCCCCN1CCC(CCNc2ccnc3ccc(OC)cc23)CC1,0.51,2.47,0.79
COc1ccc(-c2cccc(NC(=O)c3cccc(C#N)c3)c2)cc1CN(C)CCN(C)C,1.23,1.39,0.48
N#Cc1cccc(NC(=O)Nc2cccc(OC3CCN(Cc4ccccc4)CC3)c2)c1,0.82,0.59,-0.29
FC(F)(F)c1ccc2[nH]c(-c3cccc(-c4ccc(CNCc5ccccc5)cc4)c3)nc2c1,-0.08,-1.13,-0.47

Compound,inhibition [1] [%],inhibition [2] [%],inhibition [3] [%]
Clc1cc(Nc2ccnc3ccc(Br)cc23)ccc1Oc1ccc2ccccc2c1Cl,2.41,5.44,1.22
N=C(N)Nc1nc(CCCCCCCCc2csc(NC(=N)N)n2)cs1,-1.03,-0.76,1.03
COC(=O)c1cc(OC)c(OC)cc1NC(=O)NC12CC3CC(CC(C3)C1)C2,4.1,2.13,1.18
Cc1nnsc1C(=O)Nc1cccc(-c2ccc(-c3nc4cc(C(F)(F)F)ccc4[nH]3)cc2)c1,1.55,2.49,-1.08
CCCNCc1ccc(-c2ccc(CN(C(=O)c3nn(-c4ccccc4)nc3C)C3CC3)cc2)nc1,0.19,0.58,0.38
COc1ccc(NC(=O)NCC2CCCN(CCCCCNC(=O)/C=C/c3ccc(Cl)c(Cl)c3)C2)c(OC)c1 (stereo unspecified),-0.03,3.1,0.18
Cc1nc2ccccc2c(=O)n1/N=C/c1ccccc1[N+](=O)[O-],3,1.45,2.65
COc1ccc(CCNc2nc(NCc3ccccc3)c3cc(OC)c(OC)cc3n2)cc1OC,5.66,8.24,0.26
CCNc1cc(C(=O)N[C@@H](Cc2ccccc2)[C@H](O)CNCCCc2ccc(OC)cc2)cc(N2CCCC2=O)c1,0.4,0.76,1.05
CN(C)c1cccc2c1nc(-c1ccco1)n2CCNCc1ccccc1,-0.08,1.58,-0.13
O=C(NCC1CC1)C1CCN(C(c2ccccc2)c2nc3ccccc3s2)CC1 (stereo unspecified),-0.89,-1.39,-4.85
CCc1cn(C)c2c(N3CCCC3=O)cc(C(=O)N[C@@H](Cc3ccccc3)[C@H](O)CNC(C)(C)c3cccc(OC)c3)cc12,4.6,2.52,7.65
COc1ccc2nc(SC(C)C(=O)c3c[nH]c4ccccc34)[nH]c2c1 (stereo unspecified),2.5,0.87,2.35
Cc1cc(Br)cnc1CCCCNC1=NC(=O)CN1C,0.57,-0.02,0.12
Cc1cccc(C(=O)Nc2ccnc(N3CCCN(Cc4cccc(O)c4)CC3)c2)c1,-0.1,1.14,-0.7
CC1(C)NC(N)=NC(=N)N1OCCCO,-0.7,-0.74,-1.67
Oc1ccc(CCNc2nc(NCc3ccccc3-c3cccc(Cl)c3)nc(N3CCNCC3)n2)cc1,-2.47,-1.9,-2.27
N=C(N)c1ccc(NN=Cc2ccc(Oc3ccc(C(=N)N)cc3)cc2)cc1,3.43,3.55,0.79
